# Bioassay records: PubChem, National Center for Advancing Translational Sciences (NCATS)
# Rab9 prom act = activates the Rab9 promoter. Potency, µM (highest dose often 9.22 µM), for inactives: at the highest dose activation, negative = inhibition, usual class: activators. AID 485297. 320,000 compounds, 2.8% hits. Huh7 Rab9 promoter-luciferase reporter, luminescence, 24 h; note: % of control where 0% means no effect; nearly all actives have a fitted effect of over 60% in size
#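 Huh7 reporter line, Rab9 promoter upstream of luciferase. Compound exposure 24 h at 37 °C in reduced-serum medium with 10% FBS. Read-out: luminescence.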
# NPC1 promoter act = activators of NPC1 promoter. Potency, µM (top dose mostly 9.22 µM), without a hit: at the top dose activation, most hits filed as activators. AID 485313. Huh7 NPC1 promoter luciferase reporter, 24 h. 320,000 compounds, 2.4% hits; note: % of control where 0% means no effect; nearly all actives have a fitted effect of over 60% in size
#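 Huh7 cells stably carrying NPC1 promoter–luciferase, plated in Opti-MEM with 10% FBS for 2 h, were exposed to compound in DMSO for 24 h at 37 °C; luciferase reagent was added for 10 min and luminescence read.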
# ELG1 genotox = induces genotoxicity in HEK293T cells with luciferase-tagged ELG1. HEK293T ELG1-luciferase reporter, luminescence, 16 h. Potency, µM (doses to about 46 µM), for the others: at the highest dose activity change, positive = activation, actives largely listed as activators. 330,000 compounds, 1.3% hits. AID 504466; note: % of control where 0% means no effect; nearly all actives have a fitted effect of over 60% in size
#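 Cells (2,000/well) expressing the ELG1-luciferase fusion are dosed by pin tool and kept 16 hr at 37 °C, 5% CO2. Signal comes from ONE-Glo luciferase reagent after 30 min at room temperature.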
# SMN2 splice enh = increases expression of the SMN2 splice variant | HEK293 SMN2-luciferase splicing reporter, luminescence, 30-36 h | AID 1458 | 210,000 compounds, 2.8% hits | Potency, µM (titrated, usually from 46.1 µM), without a hit: at the top dose activity change, positive = activation, hits mostly activators; note: % of control where 0% means no effect; nearly all actives have a fitted effect of over 55% in size
#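 qHTS luciferase splicing reporter: luminescence rises when SMN2 exon 7 is included in transfected HEK293 cells. Compound exposure lasted 30-36 h at 37C, with 4.5 mM final sodium butyrate as control, followed by a ONE-Glo read.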
# KinaseGlo FLuc = blocks Kinase-Glo luciferase, a counter-screen artifact | Kinase-Glo luciferase, ATP luminescence, 8 min | AID 1379 | Q27757 | 200,000 compounds, 0.28% hits | Potency, µM (top dose mostly 38.3 µM), for inactives: top-dose activity change, negative = inhibition, usual class: inhibitors; note: % is set by controls: 0 for no effect and ±100 for the full control effect; nearly all actives have a fitted effect of over 60% in size
#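 Light output from Kinase-Glo luciferase with luciferin and 10 uM ATP in 50 mM imidazole pH 7.2, KCl, MgCl2, Tween 20, BSA; compound pin-delivered, 8-min ambient incubation, then luminescence read.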
# FLuc counter = counter-screen for miR-21 project: firefly luciferase inhibitors or activators. Potency, µM (series often up to 57.5 µM), for the others: at the highest dose activity change, negative = inhibition, usual class: inhibitors. purified FLuc, Km substrates, luminescence inhibition. 360,000 compounds, 6.9% hits. AID 588342;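 note: plate controls were vehicle for no effect and reference inhibitor for full effect; nearly all actives have a fitted effect of over 55% in size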
# Target sequence (P08659 whole entry, looked up): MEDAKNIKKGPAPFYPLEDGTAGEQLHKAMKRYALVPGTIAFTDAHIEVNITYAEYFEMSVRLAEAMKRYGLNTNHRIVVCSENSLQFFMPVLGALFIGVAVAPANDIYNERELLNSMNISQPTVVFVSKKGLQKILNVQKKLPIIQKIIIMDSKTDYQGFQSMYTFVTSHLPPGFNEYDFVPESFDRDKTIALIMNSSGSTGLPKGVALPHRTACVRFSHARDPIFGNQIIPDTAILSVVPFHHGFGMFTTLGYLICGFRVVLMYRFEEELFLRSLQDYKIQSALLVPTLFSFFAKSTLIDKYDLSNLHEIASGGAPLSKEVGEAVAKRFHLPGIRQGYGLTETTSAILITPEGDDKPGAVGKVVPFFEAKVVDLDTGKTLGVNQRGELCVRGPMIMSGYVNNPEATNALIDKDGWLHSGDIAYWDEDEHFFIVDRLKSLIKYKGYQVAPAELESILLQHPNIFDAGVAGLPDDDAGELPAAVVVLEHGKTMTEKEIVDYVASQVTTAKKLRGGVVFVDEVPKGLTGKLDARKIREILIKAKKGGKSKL
#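 Purified P. pyralis luciferase (10nM final) with 10uM D-luciferin and 10uM ATP (Km levels) in 50mM Tris acetate pH 7.5, 10mM Mg acetate, 0.01% Tween-20, 0.05% BSA; qHTS 6-point titration, ~60 µM downward; luminescence read.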
# An asterisk follows results filed as active; ? = inconclusive; nt = no result shown; [ ] = dose if it differs, or a comment. An excerpt weighted towards active compounds, which were near 7.4% of everything screened. Calls come from the whole dose curve; as a rule, active = well fitted curve in the direction sought with a large enough effect; inconclusive = small, poorly fitted or top-dose-only effect, or another doubt; inactive = no such curve, though single readings can be large; an effect the other way counts as inactive or inconclusive. Potency is the fitted concentration of half-maximal effect.
SMILES,Rab9 prom act,NPC1 promoter act,ELG1 genotox,SMN2 splice enh,KinaseGlo FLuc,FLuc counter
O=C(Nc1nccs1)c1ccc2c(=O)n3c(nc2c1)CCCCC3,3.2µM*,2.8µM*,14%,nt,nt,11µM*
CCOC(=O)c1cnc(SCC(C)C)nc1N,2.5µM*,3.2µM*,?,14µM*,1%,6.7µM*
O=C(Nc1ccccc1)Nc1nnc(-c2ccccc2)s1,?,?,13%,nt,nt,-5%
CCN1C(=O)c2ccc(C(=O)Nc3cccc(C(=O)O)c3)cc2C1=O,?,18%,2%,nt,nt,0.27µM*
CC(C)C(O)(C#CCN1CCCCCC1)c1ccccc1 (stereo not drawn),-1%,1%,-6%,nt,-2%,?
Cc1cccc(Nc2c([N+](=O)[O-])c(=O)n(C)c3ccccc23)c1,-4%,-1%,1%,-11%[1.84 µM],-5%,21µM*
CC(=O)Nc1ccc(NC(=O)CSc2nnc(NC(=O)c3cccc(F)c3)s2)cc1,3.2µM*,?,?,nt,nt,0.67µM*
CN(C(=O)c1ccccc1C(=O)OCC(=O)Nc1ccccc1)c1ccccc1,-8%,-2%,1%,nt,nt,-2%
CC(C)Nc1ccc(-c2nc(-c3ccco3)no2)cc1[N+](=O)[O-],nt,nt,nt,nt,nt,0%
Cc1ccc(C(=O)Nc2nc(C)c(C(=O)Nc3ccc4c(c3)CCC4)s2)cc1,-4%,-13%,18µM*,5.6µM*,-15%,15µM*
COC(=O)[C@@H]1C[C@@]2(O)[C@@H](O)[C@@H](O)[C@@H](O)C[C@H]2N1Cc1cc(OC)cc(OC)c1,-1%,-5%,0%,-8%,-5%,3%
COc1cccc(-c2cncnc2-n2ccnc2)c1,nt,nt,nt,18%,-6%,nt
CCOc1ccc(-c2nnc(-c3ccc(OC)cc3)o2)cc1,19%,10%,2%,-6%,-5%,?
COc1cc(-c2[nH]ncc2CN2CCSCC2)cc(OC)c1OC,-8%,0%,18µM*,nt,nt,2%
CC1CC(C)CN(C(=O)c2cc3c(s2)CCC3)C1 (stereo not drawn),0%,1%,15%,-14%,0%,-18%
CC(C)OC(=O)c1ccc(NC(=O)CSc2nc3ncccc3[nH]2)cc1,13%,1%,1%,-19%,-1%,17µM*
CCc1cccc(CC)c1N(COC)C(=O)Cn1c(C)nc2ccccc21,nt,nt,nt,-3%,nt,-6%
CC(C)OC(=O)c1ccc(NC(=O)C2C3CC4OC(=O)C2C4C3)cc1 (stereo not drawn),2.8µM*,?,12%,11µM*,1%,21µM*
c1ccc(CCSc2nccn2-c2ccccc2)cc1,3.2µM*,2.8µM*,?,20µM*,-1%,3.4µM*
Cc1ccc(-c2cc(C(=O)Nc3ccc4c(c3)OCCO4)c3ccccc3n2)cc1,19%,16%,9%,11µM*,?,9.5µM*
Cc1ccnc(NC(=O)COc2ccc(Cl)cc2)n1,21%,19%,?,nt,nt,24µM*
Nc1c(C(=O)N2CCCC2)sc2nc(-c3ccccc3)ccc12,1.6µM*,2µM*,?,nt,nt,4.8µM*
CCC(C(=O)NCc1ccccc1)n1nc(C)c2sc3ccccc3c2c1=O (stereo not drawn),nt,nt,nt,nt,nt,2%
CN(C)CCCNCC(=O)c1c(-c2ccccc2)n(C)c2ccccc12,-3%,0%,-2%,nt,nt,-2%
CNc1oc(-c2ccc(Cl)cc2)nc1C#N,?,?,?,13%,-7%,11µM*
SMILES,Rab9 prom act,NPC1 promoter act,ELG1 genotox,SMN2 splice enh,KinaseGlo FLuc,FLuc counter
COc1ccccc1N1CCN(Cc2cc(=O)c(OCC#N)co2)CC1,-3%,0%,2%,nt,nt,-1%
Cc1ccc(/C=N/n2c(C)cc(C)c(C#N)c2=O)o1,-1%,-1%,-1%,-21%,-2%,-2%
COC(=O)Cn1c(=NC(=O)c2ccc([N+](=O)[O-])s2)sc2cc(Br)ccc21,-2%,-4%,10%,17%,1%,-18%
O=C(O)c1ccc2nc(CO)[nH]c2c1,0%,1%,?,-12%,-4%,?
Cc1ccc2c(c1)-c1nc3ccccc3cc1C2=NC1CCCCC1,3.5µM*,?,?,6.3µM*,-2%,11µM*
COC(=O)CCC(=O)Nc1ccc(N=Nc2ccccc2)cc1,?,27%,?,?,0%,21µM*
CCOC(=O)c1csc(Nc2nc3ccc(F)cc3s2)n1,23%,14%,1%,-21%,-9%,-16%
N/C(=N\OC(=O)COc1ccc(Cl)cc1Cl)c1ccccn1,0.71µM*,0.79µM*,1.2µM*,nt,-8%,0.76µM*
COc1ccc(C(=O)/C=C/c2ccc(OC)cc2OC)c(O)c1,?,?,?,nt,nt,3µM*
CCOC(=O)c1cnn(-c2ccc(C(F)(F)F)cn2)c1N,?,?,?,?,-5%,11µM*
O=C(NNc1nc(-c2ccccc2)cs1)c1ccco1,0%,3%,11%,23%,0%,?
CCCc1cc(=O)oc2c(C)c3c(cc12)CN(CCc1ccc(Cl)cc1)CO3,nt,nt,nt,10%,nt,-10%
CCCCOc1ccc(CSc2ncn[nH]2)cc1,?,?,14%,10%,-4%,7.6µM*
Cc1ccc(S(=O)(=O)NNC(=O)Nc2ccccc2F)c(C)c1,-7%,-3%,-3%,nt,nt,1%
O=C(COc1ccccc1[N+](=O)[O-])Nc1ccc(-c2nc3ccccc3s2)cc1,nt,nt,nt,nt,nt,-3%
CC(C)COc1ccc(-c2nnc(-c3ccco3)o2)cc1,0.32µM*,0.45µM*,?,4µM*,-15%,1.1µM*
COc1ccc(CCNc2nc(-c3cccnc3)cs2)cc1OC,3%,2%,-10%,-33%,-1%,12µM*
CCSc1cc(C)nc2c(-c3ccccc3)cnn12,-4%,-6%,9.2µM*,nt,nt,3µM*
c1cnc2c(OCc3nc4ccccc4[nH]3)cccc2c1,2.2µM*,4µM*,?,11µM*,-9%,9.5µM*
COCCNC(=O)c1ccc(-c2nc(CS(=O)(=O)c3ccccc3)c(C)o2)cc1,nt,nt,nt,nt,nt,-5%
Cc1ccc(-c2cc(C(=O)NCc3ccco3)no2)cc1,2.2µM*,2.8µM*,?,?,0%,?
O=[N+]([O-])c1ccccc1S(=O)(=O)Nc1cccc(-c2ccc(N3CCOCC3)nn2)c1,?,25%,?,nt,nt,2.7µM*
C=CCNc1nc(C(=O)OCC(=O)N(Cc2ccccc2)C(C)C)cs1,0%,-5%,2%,nt,nt,-1%
Cc1cccc(-n2ncc3c(Nc4c(C)cc(C)cc4C)ncnc32)c1,nt,nt,nt,nt,nt,-9%
